# Bioassay records (PubChem BioAssay)
# The list is not random: actives were taken first. Their share in the collection is about 1.9%.
# MLL CXXC-DNA inh: inhibitors of human MLL CXXC domain-DNA interaction | Potency, µM (titrated, usually from 115 µM), for inactives: top-dose activity change, negative = inhibition, actives largely listed as inhibitors | MLL-CXXC / FITC-HOXA9 DNA fluorescence polarization | 0.037% of 290,000 active | AID 2662 | Q03164; active means well fitted inhibition curve with a large enough effect in the polarisation, with a control signal flat, not every such curve was filed as active; inconclusive means small, poorly fitted or top-dose-only effect, or effect the other way, or a change in a side signal; inactive means no such curve, though single readings can be large or run the other way; the % refers to the polarisation; further: potency means the concentration at half of the fitted maximal effect
# Target sequence (Q03164 whole entry, looked up, the tested form may be a part): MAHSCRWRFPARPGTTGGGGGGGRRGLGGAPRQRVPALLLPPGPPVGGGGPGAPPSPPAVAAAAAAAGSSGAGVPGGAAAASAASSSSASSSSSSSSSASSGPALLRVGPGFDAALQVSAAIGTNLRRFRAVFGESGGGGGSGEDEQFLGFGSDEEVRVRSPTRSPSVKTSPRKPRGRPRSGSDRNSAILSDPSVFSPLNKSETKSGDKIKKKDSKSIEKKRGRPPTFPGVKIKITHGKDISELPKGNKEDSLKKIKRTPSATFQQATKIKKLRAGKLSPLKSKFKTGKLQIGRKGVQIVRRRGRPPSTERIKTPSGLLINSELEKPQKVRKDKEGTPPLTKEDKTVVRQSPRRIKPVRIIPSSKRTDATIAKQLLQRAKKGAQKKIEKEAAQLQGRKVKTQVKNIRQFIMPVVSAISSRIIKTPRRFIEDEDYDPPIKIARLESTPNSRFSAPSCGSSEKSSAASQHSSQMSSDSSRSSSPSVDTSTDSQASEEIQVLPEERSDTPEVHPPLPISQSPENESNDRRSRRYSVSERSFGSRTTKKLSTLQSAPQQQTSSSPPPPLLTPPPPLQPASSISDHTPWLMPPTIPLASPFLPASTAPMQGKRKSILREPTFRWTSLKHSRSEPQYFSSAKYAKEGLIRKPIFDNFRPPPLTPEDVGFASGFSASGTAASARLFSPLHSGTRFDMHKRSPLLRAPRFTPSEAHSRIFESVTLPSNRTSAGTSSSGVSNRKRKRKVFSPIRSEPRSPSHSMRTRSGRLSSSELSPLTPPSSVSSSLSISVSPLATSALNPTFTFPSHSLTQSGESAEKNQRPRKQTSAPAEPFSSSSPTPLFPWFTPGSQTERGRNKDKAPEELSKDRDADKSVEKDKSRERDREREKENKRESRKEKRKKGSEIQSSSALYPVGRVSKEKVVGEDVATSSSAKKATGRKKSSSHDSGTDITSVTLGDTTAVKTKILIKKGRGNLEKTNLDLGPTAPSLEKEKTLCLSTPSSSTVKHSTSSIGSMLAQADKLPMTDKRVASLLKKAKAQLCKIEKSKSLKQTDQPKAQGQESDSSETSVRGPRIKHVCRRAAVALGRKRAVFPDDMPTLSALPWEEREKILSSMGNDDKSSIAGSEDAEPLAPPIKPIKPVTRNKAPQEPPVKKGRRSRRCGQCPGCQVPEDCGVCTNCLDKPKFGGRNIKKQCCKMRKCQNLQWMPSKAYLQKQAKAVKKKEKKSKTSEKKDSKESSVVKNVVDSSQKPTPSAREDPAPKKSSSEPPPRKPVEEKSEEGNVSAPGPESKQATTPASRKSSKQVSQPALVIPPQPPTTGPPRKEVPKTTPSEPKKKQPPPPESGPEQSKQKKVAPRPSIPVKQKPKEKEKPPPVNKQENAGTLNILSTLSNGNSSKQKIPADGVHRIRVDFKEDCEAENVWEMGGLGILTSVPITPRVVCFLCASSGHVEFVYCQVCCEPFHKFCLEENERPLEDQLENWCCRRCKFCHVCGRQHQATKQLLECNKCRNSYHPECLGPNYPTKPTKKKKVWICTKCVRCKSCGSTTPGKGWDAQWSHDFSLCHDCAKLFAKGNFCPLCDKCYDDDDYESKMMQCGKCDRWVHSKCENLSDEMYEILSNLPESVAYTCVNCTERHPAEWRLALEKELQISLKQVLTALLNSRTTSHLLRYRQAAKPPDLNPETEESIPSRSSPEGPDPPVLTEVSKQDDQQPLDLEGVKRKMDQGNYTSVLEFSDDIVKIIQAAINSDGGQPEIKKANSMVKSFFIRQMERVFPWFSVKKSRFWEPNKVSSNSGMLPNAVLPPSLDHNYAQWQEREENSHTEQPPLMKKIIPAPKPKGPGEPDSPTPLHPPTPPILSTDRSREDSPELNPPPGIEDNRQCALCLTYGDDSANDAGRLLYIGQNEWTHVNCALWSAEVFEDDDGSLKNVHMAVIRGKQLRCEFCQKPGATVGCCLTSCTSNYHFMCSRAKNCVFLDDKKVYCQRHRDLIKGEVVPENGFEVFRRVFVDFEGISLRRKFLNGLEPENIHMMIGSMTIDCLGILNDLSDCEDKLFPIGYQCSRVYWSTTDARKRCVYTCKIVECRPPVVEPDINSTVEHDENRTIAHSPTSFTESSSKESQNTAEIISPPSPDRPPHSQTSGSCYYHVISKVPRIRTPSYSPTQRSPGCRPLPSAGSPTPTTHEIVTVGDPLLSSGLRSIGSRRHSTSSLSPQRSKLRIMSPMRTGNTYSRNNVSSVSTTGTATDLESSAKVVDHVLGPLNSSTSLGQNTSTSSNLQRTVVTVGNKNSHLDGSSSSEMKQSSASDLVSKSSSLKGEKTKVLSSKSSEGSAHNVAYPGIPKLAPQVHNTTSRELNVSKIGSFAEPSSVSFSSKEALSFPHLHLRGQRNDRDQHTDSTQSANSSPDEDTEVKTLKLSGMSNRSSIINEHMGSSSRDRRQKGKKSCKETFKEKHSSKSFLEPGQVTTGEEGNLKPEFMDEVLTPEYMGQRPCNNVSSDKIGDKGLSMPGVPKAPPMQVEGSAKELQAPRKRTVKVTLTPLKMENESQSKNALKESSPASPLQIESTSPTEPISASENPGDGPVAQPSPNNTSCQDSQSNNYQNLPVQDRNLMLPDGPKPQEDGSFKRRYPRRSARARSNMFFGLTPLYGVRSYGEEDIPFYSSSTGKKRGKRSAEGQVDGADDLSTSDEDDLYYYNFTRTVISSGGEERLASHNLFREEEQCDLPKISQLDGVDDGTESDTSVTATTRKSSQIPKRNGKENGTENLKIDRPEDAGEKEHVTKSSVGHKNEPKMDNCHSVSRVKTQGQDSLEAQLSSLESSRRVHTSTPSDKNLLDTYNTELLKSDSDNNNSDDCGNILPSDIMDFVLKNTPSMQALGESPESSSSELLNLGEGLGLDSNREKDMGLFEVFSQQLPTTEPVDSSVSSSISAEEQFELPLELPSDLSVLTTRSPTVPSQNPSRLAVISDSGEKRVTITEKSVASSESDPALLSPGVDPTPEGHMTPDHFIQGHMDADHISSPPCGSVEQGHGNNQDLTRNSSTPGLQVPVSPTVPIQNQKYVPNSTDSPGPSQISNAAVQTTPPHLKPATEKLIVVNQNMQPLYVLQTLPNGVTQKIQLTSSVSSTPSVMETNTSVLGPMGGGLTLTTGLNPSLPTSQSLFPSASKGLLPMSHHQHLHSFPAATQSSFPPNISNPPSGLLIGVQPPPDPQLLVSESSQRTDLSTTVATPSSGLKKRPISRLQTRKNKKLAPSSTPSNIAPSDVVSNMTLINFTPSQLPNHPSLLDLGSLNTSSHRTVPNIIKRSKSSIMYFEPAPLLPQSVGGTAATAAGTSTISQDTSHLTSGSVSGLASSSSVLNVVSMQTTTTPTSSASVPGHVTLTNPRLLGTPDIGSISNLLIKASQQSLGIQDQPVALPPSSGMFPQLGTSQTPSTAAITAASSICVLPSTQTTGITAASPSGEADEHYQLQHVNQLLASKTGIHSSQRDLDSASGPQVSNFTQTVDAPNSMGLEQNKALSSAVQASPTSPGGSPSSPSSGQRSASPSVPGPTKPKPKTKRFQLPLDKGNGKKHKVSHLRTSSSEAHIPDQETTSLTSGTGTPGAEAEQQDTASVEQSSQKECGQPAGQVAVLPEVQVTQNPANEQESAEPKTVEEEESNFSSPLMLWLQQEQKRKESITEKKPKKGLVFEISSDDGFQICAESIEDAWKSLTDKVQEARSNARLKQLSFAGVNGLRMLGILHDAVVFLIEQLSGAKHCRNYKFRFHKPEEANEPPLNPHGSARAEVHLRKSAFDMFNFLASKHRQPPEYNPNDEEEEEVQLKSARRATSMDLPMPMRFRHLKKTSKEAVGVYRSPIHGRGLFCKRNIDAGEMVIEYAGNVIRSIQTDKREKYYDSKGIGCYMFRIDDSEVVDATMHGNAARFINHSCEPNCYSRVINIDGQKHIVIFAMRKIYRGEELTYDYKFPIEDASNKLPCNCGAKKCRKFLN
#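 Steps: dispense CXXC domain solution (7 uM) → pin compounds or unlabeled HOX-A9 DNA control → 5 min ambient → add FLSN-HOX-A9 solution (50 nM) → spin → 30 min ambient → fluorescence polarization. Tris pH 7.5/NaCl/DTT/BSA buffer.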
# PINK1 modulator: changes PINK1 expression | PINK1 immunofluorescence, high-content cytometry, 24 h | Potency, µM (doses to about 76.6 µM), for inactives: at the highest dose activation (PINK1 increase), actives largely listed as activators | 0.2% of 410,000 active | AID 624263; active means well fitted activation curve with a large enough effect; inconclusive means small, poorly fitted or top-dose-only effect; cell line not stated here; further: potency means the concentration at half of the fitted maximal effect; % of control where 0% means no effect; nearly all actives have a fitted effect of over 65% in size
#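 Cells are seeded, rested 12 hours, then given compound at five concentrations or DMSO for 24 hours. After fixation, blocking and antibody staining, PINK1 amount and mitochondrial localization are scored; CCCP serves as control.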
# Epigenetic reg: epigenetic control regulation, reporter derepression; murine LDR cells, GFP reporter derepression, 30 h; Potency, µM (top dose mostly 53.9 µM), for inactives: at the highest dose GFP activation, actives largely listed as activators; 0.2% of 280,000 active; active means well fitted activation curve with a large enough effect; inconclusive means small, poorly fitted or top-dose-only effect; further: potency means the concentration at half of the fitted maximal effect; % of control where 0% means no effect; nearly all actives have a fitted effect of over 60% in size
#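 Murine LDR cells bearing a silenced CMV-driven GFP reporter were exposed to compound for 30 h at 37 C. After PBS washes, GFP-positive cells (20-120 um objects) counted by laser-scanning microplate cytometry.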
# Menin MLL FP TR: menin-MLL binding inhibition, Texas Red mutant peptide | Menin + Texas Red MLL mutant peptide, fluorescence polarization | AID 1768 | 0.23% of 270,000 active | Potency, µM (highest dose often 61.6 µM), without a hit: top-dose FP activity change, negative = inhibition, usual class: inhibitors; active means well fitted inhibition curve with a large enough effect in the polarisation, with a control signal flat, not every such curve was filed as active; inconclusive means small, poorly fitted or top-dose-only effect, or effect the other way, or a change in a side signal; inactive means no such curve, though single readings can be large or run the other way; the % refers to the polarisation; further: potency means the concentration at half of the fitted maximal effect; % of control where 0% means no effect
# ClpP mod: qHTS Assay for Activators of ClpP; purified B. subtilis ClpP, FRET peptide cleavage, 20 min; AID 651965, 2013; ATP-dependent Clp protease proteolytic subunit (Bacillus subtilis (strain 168)), P80244; Potency, µM (titrated, usually from 57.5 µM), for inactives: at the top dose activity change, negative = active; 1.9% of 340,000 active; active means well fitted falling curve with a large enough effect; inconclusive means small, poorly fitted or top-dose-only effect; inactive means no such curve, though single readings can be large or run the other way; further: potency means the concentration at half of the fitted maximal effect; the source files actives as falling curves though it sought activators and does not explain the sign; nearly all actives have a fitted effect of over 65% in size
#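 Purified B. subtilis ClpP, 10 microg/mL final in Tris/HCl pH8 with KCl, BSA, glycerol and Tween-20, cleaved an Abz/nitrotyrosine-quenched decapeptide. Fluorescence (ex 320, em 430) was read at 0 and 20 min at room temperature. Delta was normalized to 5.8 microM ADEP and DMSO/no-enzyme controls.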
# Menin-MLL FL inh: menin-MLL binding inhibition, fluorescein peptide; FP activity change, % at 61.4 µM; Fluorescence polarization, fluorescein-MLL peptide displacement from menin; 290,000 tested, under 10 active; AID 1766; active means well fitted curve in the direction sought with a large enough effect in the polarisation, not every such curve was filed as active; inconclusive means small, poorly fitted or top-dose-only effect, or effect the other way, or a change in a side signal; inactive means no such curve, though single readings can be large or run the other way; the % refers to the polarisation; further: % of control where 0% means no effect
# Starred values were filed as active, the others as inactive; ? = inconclusive; · = no result shown; ! = not active in a repeat; [ ] = another dose, or the depositor's remark.
SMILES,MLL CXXC-DNA inh,PINK1 modulator,Epigenetic reg,Menin MLL FP TR,ClpP mod,Menin-MLL FL inh
COCC(=O)Nc1cc(C(=O)N2CC3(C)CC2CC(C)(C)C3)c2c(c1)nc(-c1ccncc1)n2C (stereo unspecified),·,0.0%,·,·,·,·
Cc1ccc(S(=O)(=O)c2c(N)n(CCN3CCOCC3)c3nc4ccccc4nc23)cc1C,2.0%,1.0%,4.8%,-1.9%,28.2µM*,4.4
CN(C)c1ccc(NC(=O)N2CCOCC2)cc1,6.3%,-0.9%,-1.0%,20µM*,-2.5%,0.1
Cn1c(=O)c2c(nc(SCC(=O)N3c4ccccc4CCc4ccccc43)n2C)n(C)c1=O,1.8%,10µM*,0.0%,-21.3%,-0.6%,-0.6
CC(C)=CC(=O)Nc1ccccc1Br,9.5%,-0.5%[38.3 µM],-1.1%,-1.1%,1.26µM*,-0.3
Cc1nn(C)cc1C(N)=O,-1.8%,1.2%,0.0%,4.0%,-1.1%,-0.8
CC(=O)Oc1ccc2oc(-c3ccccc3)c(C(N)=O)c2c1,-3.5%,-1.2%,1.1%,·,3.1%,2.7
COC(=O)C1=CN(Cc2cccs2)C=C(C(=O)OC)C1c1cccc(OC)c1OC,0.6%,·,-0.8%,?,31.6µM*,-1.7
COc1ccc(N2CCN(CCNC(=O)CCCn3c(=O)[nH]c4cc(Cl)ccc4c3=O)CC2)cc1,8.6%,0.0%,0.0%,19.1%,28.2µM*,1.6
CC(=O)Nc1cccc(-n2cc3c(c2-c2ccccc2Cl)c(=O)n(C)c(=O)n3C)c1,·,0.1%,-1.9%,·,28.2µM*,·
CCN(Cc1ccccc1)c1ccc(/C=C/c2nccc3ccccc23)cc1,·,2.0%,·,·,0.5%,·
COc1ccc(-c2nc3c(=O)n(C)c(=O)nc-3n(C)n2)cc1,·,0.1%,·,·,-2.9%,·
O=C(CN1CCOCC1)Nc1ccc(-c2nc3ccccc3[nH]2)cc1,1.9%,-2.7%[38.3 µM],-2.5%,-12.8%,25.1µM*,4.8
O=C(O)CCC(NC(=O)c1cncc(O)c1)C(=O)O (stereo unspecified),10.6%,11.0%,0.0%,7.2%,25.1µM*,-0.9
Cc1ccc(-n2nc3ccc(NC(=O)/C=C/c4ccco4)cc3n2)cc1,3.4%,?,1.1%,?,28.2µM*,5.4
CC1(C)Cc2nc3sc4c(N(CCO)CCO)nnnc4c3cc2CO1,6.2%,1.7%,-0.1%,16.5%,3.7%,-0.2
Cc1ccc(-n2nc(CO)c(C(=O)NC(C)CCCc3ccccc3)n2)cc1 (stereo unspecified),·,-0.3%,1.0%,·,31.6µM*,·
COc1ccc(C(=O)NCc2nc(-c3cccc(NC(=O)c4ccc(C)s4)c3)oc2C)cc1,·,-0.7%,·,·,·,·
CCOc1ccc2[nH]c(=O)c(CN(Cc3ccc(C)cc3)C(=O)N3CCCC3)cc2c1,-6.8%,1.6%,0.8%,-9.8%,31.6µM*,0.8
O=C(Nc1ccc(F)c(Cl)c1)Nc1csc2ccccc12,1.3%,?,0.0%,·,·,4.9
COc1ccc(-c2cc(C3CC3)nc3sc(C#N)c(N)c23)cc1,4.3%,-0.9%,-3.4%,1.2%,?,2.5
c1ccc2c(c1)[nH]c1c(NCC3CCCO3)ncnc12 (stereo unspecified),-4.2%,0.8%,-7.0%,4.1%,28.2µM*,4.5
COCc1c(C(=O)N2CCC(N(C)C)C2)cnn1-c1ncc2c(n1)-c1ccccc1CCC2 (stereo unspecified),·,0.1%,·,·,·,·
Cc1ccc(-n2c(=O)c3sccc3n(Cc3cc(=O)n4ccccc4n3)c2=O)cc1,3.3%,3.3%,-0.9%,-19.8%,31.6µM*!,2.9
N#Cc1c2c(c(-c3ccco3)[nH]c1=O)CCCC2,-5.8%,-1.9%[38.3 µM],-0.1%,-14.1%,-5.0%,0.6
SMILES,MLL CXXC-DNA inh,PINK1 modulator,Epigenetic reg,Menin MLL FP TR,ClpP mod,Menin-MLL FL inh
O=C(COC(=O)CCC1CCCC1)Nc1nc2c(F)c(F)c(F)cc2s1,1.4%,-1.5%,-0.9%,25.1µM*,·,10.1
COC(=O)c1cc(CNC(=O)c2ccccc2)cc(NC(=O)c2ccccc2OC)c1,·,1.3%,·,·,·,·
CN1CCN(c2c(F)cc3c(=O)c(C(=O)O)cn4c3c2SCC4)CC1,9.5%,-1.2%,0.0%,-20.4%,28.2µM*,-2.8
CC1CN(C(=O)c2cc(-c3ccc(Cl)s3)nc3ccccc23)CC(C)O1 (stereo unspecified),·,0.6%,·,·,28.2µM*,·
CC1=CC(=O)c2c(O)ccc(O)c2C1=O,31.6µM*,·,-0.5%,?,·,?
Cc1ccc(Cl)cc1N1CCN(C(=O)Cn2c(-c3cccs3)cc3cc(F)ccc32)CC1,·,0.2%,-0.4%,·,8.91µM*,·
CCN(CC)c1ccc(/C=N/NC(=O)c2ccco2)c(O)c1,-1.5%,-0.7%,0.1%,·,-13.7%,?
Cc1c(C(=O)N(C)Cc2cscn2)sc2ncnc(NC[C@H]3CCc4ccccc4O3)c12,·,-0.1%,·,·,·,·
COc1ccc(CN2CCCC(n3cc(C(=O)N4CCCCC4)nn3)C2)c(OC)c1C (stereo unspecified),·,-0.8%,·,·,·,·
COCC(C)Nc1ncnc2c1cnn2-c1ccc(Cl)cc1 (stereo unspecified),-0.9%,2.4%,0.0%,30.3%,28.2µM*,0.5
COc1ccc2[nH]c(=O)c(CN(C)C(=O)C3CCCCC3)cc2c1,0.8%,-0.8%,1.9%,-4.0%,28.2µM*,4.0
Cc1cc(=O)[nH]c2n[nH]c(-c3ccccc3)c12,5.7%,-2.3%,1.7%,-15.9%,25.1µM*,9.1
CCCS(=O)(=O)NCc1c(C)ncc2c1CCN(C(=O)/C=C/c1ccc(F)cc1F)C2,·,1.1%,·,·,·,·
COc1ccc(C(=O)C[n+]2cc(Br)cc3ccccc32)cc1,·,23.7%,·,·,-6.2%,·
COc1ccc(-c2nnc(-c3ccc(N)cc3)o2)cc1,-7.6%,-1.9%,-1.1%,11.6%,28.2µM*,0.2
COc1ccc(-c2cc3ccccc3[nH]2)cc1,-0.2%,1.1%,-0.3%,·,·,2.7
CC(=O)C[n+]1cccc(Br)c1,·,-0.2%,·,·,-0.5%,·
CCOC(=O)N1CCC2(CC1)CC(=O)c1c(ccc3oc(C(=O)O)c(C)c13)O2,-4.0%,-0.1%,0.0%,-3.4%,35.5µM*,-0.9
Oc1cc(-c2ccc(N3CCCCC3)nc2)cc2cccnc12,·,12.6µM*,·,·,·,·
CN(C)c1ccc(/C=C/c2ccnc3ccc(N)cc23)cc1,·,8.0%,·,·,2.0%,·
CCOC(=O)N1CCN(C(=O)c2cn(C)c(=O)c3c2c2ccccc2n3C)CC1,5.1%,20.4%[38.3 µM],0.0%,-2.0%,14.1µM*,5.2
CCN(Cc1ccncc1)Cc1ccc2c(c1)CN(C(=O)c1ccc(OC)cc1)CCO2,·,-0.8%,·,·,·,·
CCc1ccc(/C=N/NC(=O)Cc2cccn2C)cc1,4.7%,2.3%,0.7%,·,·,6.4
COc1ccc(OCc2cc(C(=O)N(Cc3nccn3C)C(C)C)no2)c2ccccc12,1.6%,0.8%,·,-16.2%,-1.9%,-0.2
COc1ccc2c(C)c(Cc3ccccc3)c(=O)oc2c1OC,-1.2%,1.4%,-1.8%,-20.1%,4.1%,-4.6
Cc1cnc(CNc2nc(-c3c(C)noc3C)nc3ccccc23)cn1,·,1.3%,·,21.7%,·,0.1
